Drawing on PubChem BioAssay (NCATS), this text covers Potency and activity change, negative = inhibition for 16 compounds.

Each structure is given as a SMILES string. Unmarked numbers belong to inactive results. Inconclusive results are not listed. Activity calls are given as the source filed them. Unless noted, calls follow the shape of the dose curve; as a rule, active = well fitted curve in the direction sought with a large enough effect; inconclusive = small, poorly fitted or top-dose-only effect, or another doubt; inactive = no such curve, though single readings can be large; an effect the other way counts as inactive or inconclusive.

In assay [1] the target is Glucocorticoid receptor (Homo sapiens) (UniProt P04150). In words: GR-GFP Redistribution (AID 450;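 active = compounds whose dose series gives a full or clear partial fitted curve of increased nuclear translocation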; also: potency is read from the fitted curve at half-maximal effect). The note with it: U2OS GR-GFP nuclear translocation, laser cytometry, 2 h.
Assay [2] has the same target. As to the kind of experiment: GR-EFC Redistribution (AID 451; calls by dose curve; also: potency is read from the fitted curve at half-maximal effect). As to conditions: CHO-K1 GR-EFC translocation, beta-gal luminescence, 2 h. The essentials: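 CHO-K1 cells stably expressing nuclear-localized β-gal enzyme acceptor and GR fused C-terminally to the enzyme donor fragment; ligand-driven nuclear translocation restores β-gal by complementation. Compounds titrated up to 46 uM final, 2 h at 37 °C; luminescence read.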

The target in assay [3] is Mitogen-activated protein kinase 10 (Mus musculus) (UniProt Q61831). As to the kind of experiment: JNK3 AlphaScreen Assay (AID 530; active = well fitted curve in either direction with a large enough effect, not every such curve was filed as active;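 also: kinase came from lysate of stimulated human HepG2 cells; signal reports phosphorylation of biotinylated GST-cJun 1-79 at Ser73 with 10 µM ATP; series mostly up to about 57 µM; % is scaled to controls: 0 for no effect and ±100 for the full control effect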). An outline of the steps: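 Biotinylated GST-cJun(1-79) served as substrate for JNK3 in HepG2 lysates stimulated with IL-1beta and TNF-alpha. ATP was 10 uM final, pH 7.6. Ser73 phosphorylation was quantified by AlphaScreen (680 nm excitation).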

In assay [4] the target is Ubiquitin carboxyl-terminal hydrolase 1 (Homo sapiens) (UniProt O94782). As to the kind of experiment: Inhibitors of USP1/UAF1: Pilot qHTS (AID 504865).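 Also: rhodamine fluorescence freed from ubiquitin-rhodamine substrate followed over time; top concentration of the series differs between compounds; % is scaled to controls: 0 for no effect and ±100 for the full control effect; nearly all actives have a fitted effect of over 35% in size.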 An outline of the steps: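 In 50mM HEPES pH 7.8 containing 0.5mM EDTA, 1mM TCEP, 0.1 mg/ml BSA and 0.01% Tween-20, 1nM USP1/UAF1 is exposed to compound for 15 min, then Ub-Rho (150nM final) is added and fluorescence is read over time.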

Assay [5] addresses DNA dC->dU-editing enzyme APOBEC-3G (Homo sapiens) (UniProt Q9HC16). As to the kind of experiment: qHTS for inhibitors of Vif-A3G interactions: Validation (AID 588379). Also: 0% is about no effect. An outline of the steps: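 Yellow fluorescence (Ex 488, Em 500-530) of Vif-coexpressing HeLa A3G-eYFP cells, scanned by Acumen cytometer, reports blocked A3G degradation. Cells plated at 700/well overnight at 37 deg C before compound addition, then a further overnight compound incubation at 37 deg C.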

The subject of assay [6] is Zika virus NS2B-NS3 protease. In words: Primary screen GU AMC qHTS for Zika virus inhibitors (AID 1347154). Also: nearly all actives have a fitted effect of over 70% in size. Also: potency is read from the fitted curve at half-maximal effect.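 As to activity change, negative = inhibition: 0% = no-inhibitor control and -100% = no-enzyme control.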 An outline of the steps: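 Unlinked Zika NS2B hydrophilic domain/NS3 protease domain noncovalent complex (25 nM final) in 10 mM Tris-HCl pH 8.0, 0.01% Tween 20, with AMC peptide substrate. Fluorescence (ex 340, em 450 nm) change over 15 min, room temperature; percent inhibition fitted to 4-parameter Hill equation.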

Assay [7] can be described thus: Primary qHTS for small molecule stabilizers of the endoplasmic reticulum resident proteome: Secreted ER Calcium Modulated Protein (SERCaMP) assay (AID 1508630). Also: % is scaled to controls: 0 for no effect and ±100 for the full control effect. The essentials:
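The SH-SY5Y reporter protocol was run at 3 concentrations up to 38.3 uM (primary) or 11 concentrations (follow-up): 16 h compound, 100 nM thapsigargin for 4 h, then extracellular luciferase luminescence.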

Assay [8] addresses Cytochrome P450 1A2 (Homo sapiens) (UniProt P05177). As to the kind of experiment: p450-cyp1a2 (AID 410; calls by dose curve; also: potency is read from the fitted curve at half-maximal effect). The essentials:
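Read-out is luminescence from luciferin produced by CYP1A2 demethylation of Luciferin-ME (100uM, at Km). Detection reagent stopped the 60 min NADPH-dependent reaction; signals were normalized to 57 uM furafylline.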

Assay [9] addresses 3',5'-cyclic-AMP phosphodiesterase 4B (Homo sapiens) (UniProt Q07343). As to the kind of experiment: qHTS Assay for Inhibitors of PDE-IV (AID 607; active = well fitted activation curve with a large enough effect in the main read-out, with a control signal flat, not every such curve was filed as active; also: potency is read from the fitted curve at half-maximal effect). An outline of the steps:
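The readout is membrane depolarisation from a cAMP-sensing CNG channel, detected with a potential dye at ex 535/em 590. Cells were HEK293-derived (endogenous PDE-IV) at 1000 cells/well, titrated up to 22.9 uM final.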

The target of assay [10] is Cytochrome P450 2C19 (Homo sapiens) (UniProt P33261). As to the kind of experiment: qHTS Assay for Inhibitors and Substrates of Cytochrome P450 2C19 (AID 899). Also: potency is read from the fitted curve at half-maximal effect; nearly all actives have a fitted effect of over 60% in size. An outline of the steps: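 NADPH-dependent conversion of Luciferin-H EGE (10uM, at KM) by 5nM enzyme in 50mM KPO4, 60 min at 37C following 10 min compound preincubation. Stopped with luciferin detection buffer; luminescence read after 20 min.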

Assay [11] has as its target Cytochrome P450 3A4 (Homo sapiens) (UniProt P08684). As to the kind of experiment: qHTS Assay for Inhibitors and Substrates of Cytochrome P450 3A4 (AID 884). Also: potency is read from the fitted curve at half-maximal effect; nearly all actives have a fitted effect of over 50% in size. An outline of the steps: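 Luminescent readout of luciferin produced by CYP3A4 (20 nM) dealkylation of Luciferin-PPXE, 25 uM (its KM). NADPH-driven reaction ran 60 min at RT after 10 min compound preincubation; data scaled to 57 uM ketoconazole as 100% inhibition.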

The target is the same in assay [12]. As to the kind of experiment: qHTS Assay for Activators of Cytochrome P450 3A4 (AID 885). Also: nearly all actives have a fitted effect of over 65% in size. The essentials: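 Activators are scored by enhanced luminescence from CYP3A4 conversion of luciferin-PPXE (25uM, equal to KM) to luciferin, after 60 min at RT with an NADPH-regenerating system.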
Assay [13] concerns the target Cytochrome P450 2D6 (Homo sapiens) (UniProt P10635). As to the kind of experiment: qHTS Assay for Inhibitors and Substrates of Cytochrome P450 2D6 (AID 891). Also: potency is read from the fitted curve at half-maximal effect; nearly all actives have a fitted effect of over 60% in size. The essentials:
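Luminescent read-out of luciferin formed by 5 nM human CYP2D6 demethylating 30 uM Luciferin-ME EGE (Km level) over 60 min at room temperature after NADPH regeneration addition. Data normalized to full inhibition by 1.43 uM quinidine.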

Assay [14] concerns the target Cytochrome P450 2C9 (Homo sapiens) (UniProt P11712). As to the kind of experiment: qHTS Assay for Inhibitors and Substrates of Cytochrome P450 2C9 (AID 883). Also: potency is read from the fitted curve at half-maximal effect; nearly all actives have a fitted effect of over 60% in size. The essentials: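 A luminogenic readout tracked human CYP2C9 (10nM) converting deoxyluciferin (100uM, at KM) in 25mM KPO4 during 60 min at 37C with regenerated NADPH. Values normalized to 57uM sulphaphenazole as complete inhibition.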

Chain of Cytochrome P450 3A4 (Homo sapiens) (P08684 whole entry, looked up): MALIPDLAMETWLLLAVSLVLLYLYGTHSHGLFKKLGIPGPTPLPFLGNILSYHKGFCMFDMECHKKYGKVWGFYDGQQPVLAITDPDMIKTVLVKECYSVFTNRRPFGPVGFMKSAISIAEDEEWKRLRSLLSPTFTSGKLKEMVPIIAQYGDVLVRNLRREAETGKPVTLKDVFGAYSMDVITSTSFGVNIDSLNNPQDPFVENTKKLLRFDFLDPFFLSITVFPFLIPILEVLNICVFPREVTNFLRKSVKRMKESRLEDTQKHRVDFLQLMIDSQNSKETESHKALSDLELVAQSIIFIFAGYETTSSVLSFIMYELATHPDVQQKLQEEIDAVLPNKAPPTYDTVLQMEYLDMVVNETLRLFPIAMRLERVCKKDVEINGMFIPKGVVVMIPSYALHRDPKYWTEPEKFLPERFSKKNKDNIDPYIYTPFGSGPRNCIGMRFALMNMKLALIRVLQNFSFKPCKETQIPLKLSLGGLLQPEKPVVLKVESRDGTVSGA
Chain of Ubiquitin carboxyl-terminal hydrolase 1 (Homo sapiens) (O94782 whole entry, looked up): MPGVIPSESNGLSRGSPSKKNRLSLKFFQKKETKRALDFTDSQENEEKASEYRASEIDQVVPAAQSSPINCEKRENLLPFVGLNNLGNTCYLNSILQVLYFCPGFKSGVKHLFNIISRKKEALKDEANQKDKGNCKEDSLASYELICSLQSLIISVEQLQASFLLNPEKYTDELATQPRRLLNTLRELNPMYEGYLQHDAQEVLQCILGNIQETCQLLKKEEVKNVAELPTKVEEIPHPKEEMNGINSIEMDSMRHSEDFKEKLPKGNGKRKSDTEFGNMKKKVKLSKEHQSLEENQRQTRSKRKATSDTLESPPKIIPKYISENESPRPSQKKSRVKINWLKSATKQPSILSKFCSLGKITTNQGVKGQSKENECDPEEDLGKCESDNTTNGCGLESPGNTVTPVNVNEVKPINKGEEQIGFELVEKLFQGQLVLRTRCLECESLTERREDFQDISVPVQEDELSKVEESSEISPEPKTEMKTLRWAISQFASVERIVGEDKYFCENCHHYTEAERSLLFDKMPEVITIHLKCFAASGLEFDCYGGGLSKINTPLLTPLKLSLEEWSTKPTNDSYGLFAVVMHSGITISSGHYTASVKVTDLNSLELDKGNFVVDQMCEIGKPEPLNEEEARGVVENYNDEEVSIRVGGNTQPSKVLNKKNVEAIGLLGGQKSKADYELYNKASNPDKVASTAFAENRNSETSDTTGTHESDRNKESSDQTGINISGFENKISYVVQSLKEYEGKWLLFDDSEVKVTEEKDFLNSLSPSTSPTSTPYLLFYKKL
Chain of DNA dC->dU-editing enzyme APOBEC-3G (Homo sapiens) (Q9HC16 whole entry, looked up): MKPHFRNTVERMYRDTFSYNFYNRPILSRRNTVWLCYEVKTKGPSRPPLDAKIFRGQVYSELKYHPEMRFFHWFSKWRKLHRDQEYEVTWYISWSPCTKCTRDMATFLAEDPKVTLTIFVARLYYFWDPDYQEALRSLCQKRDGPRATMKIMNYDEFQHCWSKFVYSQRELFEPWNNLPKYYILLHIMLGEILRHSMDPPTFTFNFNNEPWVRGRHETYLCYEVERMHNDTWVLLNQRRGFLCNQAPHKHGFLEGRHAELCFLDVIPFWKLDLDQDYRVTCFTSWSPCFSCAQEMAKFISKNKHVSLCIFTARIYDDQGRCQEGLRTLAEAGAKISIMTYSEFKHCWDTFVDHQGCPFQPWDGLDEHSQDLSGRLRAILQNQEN
Chain of Cytochrome P450 1A2 (Homo sapiens) (P05177 whole entry, looked up): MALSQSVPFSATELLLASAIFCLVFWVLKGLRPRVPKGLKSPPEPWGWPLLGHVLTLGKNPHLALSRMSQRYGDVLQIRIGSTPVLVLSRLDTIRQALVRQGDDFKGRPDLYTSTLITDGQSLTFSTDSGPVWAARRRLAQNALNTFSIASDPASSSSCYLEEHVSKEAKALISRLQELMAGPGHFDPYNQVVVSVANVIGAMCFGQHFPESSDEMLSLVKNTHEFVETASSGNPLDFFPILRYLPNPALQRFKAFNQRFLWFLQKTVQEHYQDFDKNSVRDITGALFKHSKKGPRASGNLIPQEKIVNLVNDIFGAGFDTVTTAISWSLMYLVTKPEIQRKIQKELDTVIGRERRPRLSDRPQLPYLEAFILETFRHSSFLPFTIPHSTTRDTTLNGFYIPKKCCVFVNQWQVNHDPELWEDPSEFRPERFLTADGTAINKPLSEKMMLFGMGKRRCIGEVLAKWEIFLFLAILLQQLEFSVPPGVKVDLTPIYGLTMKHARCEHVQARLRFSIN
Chain of Glucocorticoid receptor (Homo sapiens) (P04150 whole entry, looked up, the tested form may be a part): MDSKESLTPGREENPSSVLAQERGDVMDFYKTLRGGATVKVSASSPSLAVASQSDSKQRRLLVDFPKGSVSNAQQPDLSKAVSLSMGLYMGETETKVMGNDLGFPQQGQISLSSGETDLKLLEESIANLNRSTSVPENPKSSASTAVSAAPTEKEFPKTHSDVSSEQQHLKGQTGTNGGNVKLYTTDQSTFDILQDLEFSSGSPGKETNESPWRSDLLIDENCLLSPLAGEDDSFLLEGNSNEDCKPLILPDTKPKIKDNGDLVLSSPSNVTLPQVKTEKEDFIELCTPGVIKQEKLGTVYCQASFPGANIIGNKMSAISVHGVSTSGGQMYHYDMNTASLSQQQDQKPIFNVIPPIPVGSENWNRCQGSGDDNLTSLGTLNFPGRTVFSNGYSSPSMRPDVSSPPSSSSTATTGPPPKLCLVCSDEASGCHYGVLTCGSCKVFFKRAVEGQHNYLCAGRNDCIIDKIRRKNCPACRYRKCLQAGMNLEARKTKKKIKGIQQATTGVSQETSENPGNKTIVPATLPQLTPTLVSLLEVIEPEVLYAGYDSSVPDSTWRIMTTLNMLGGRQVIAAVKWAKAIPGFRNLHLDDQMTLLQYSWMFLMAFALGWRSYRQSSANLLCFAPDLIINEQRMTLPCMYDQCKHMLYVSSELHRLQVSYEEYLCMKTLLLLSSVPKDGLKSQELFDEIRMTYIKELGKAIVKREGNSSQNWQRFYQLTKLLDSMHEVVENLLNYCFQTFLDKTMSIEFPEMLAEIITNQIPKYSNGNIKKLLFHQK
Chain of 3',5'-cyclic-AMP phosphodiesterase 4B (Homo sapiens) (Q07343 whole entry, looked up): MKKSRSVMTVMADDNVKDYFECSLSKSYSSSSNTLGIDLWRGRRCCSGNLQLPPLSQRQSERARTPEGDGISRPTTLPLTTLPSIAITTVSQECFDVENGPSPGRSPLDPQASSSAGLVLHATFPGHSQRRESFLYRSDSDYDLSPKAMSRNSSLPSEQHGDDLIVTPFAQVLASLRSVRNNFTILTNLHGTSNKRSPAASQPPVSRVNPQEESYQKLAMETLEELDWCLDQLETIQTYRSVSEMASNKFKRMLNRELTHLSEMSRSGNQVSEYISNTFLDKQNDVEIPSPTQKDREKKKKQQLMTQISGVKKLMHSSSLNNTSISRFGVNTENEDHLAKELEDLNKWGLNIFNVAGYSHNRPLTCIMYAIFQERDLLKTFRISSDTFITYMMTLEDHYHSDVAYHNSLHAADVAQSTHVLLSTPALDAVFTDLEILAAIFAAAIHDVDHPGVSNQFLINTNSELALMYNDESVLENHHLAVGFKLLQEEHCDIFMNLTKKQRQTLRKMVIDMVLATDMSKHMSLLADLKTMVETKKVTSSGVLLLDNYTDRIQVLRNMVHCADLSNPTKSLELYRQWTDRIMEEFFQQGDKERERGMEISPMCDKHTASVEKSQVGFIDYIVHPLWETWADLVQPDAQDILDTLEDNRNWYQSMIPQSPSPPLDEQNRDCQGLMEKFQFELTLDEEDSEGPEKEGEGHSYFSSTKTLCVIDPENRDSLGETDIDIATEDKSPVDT
Chain of Cytochrome P450 2D6 (Homo sapiens) (P10635 whole entry, looked up): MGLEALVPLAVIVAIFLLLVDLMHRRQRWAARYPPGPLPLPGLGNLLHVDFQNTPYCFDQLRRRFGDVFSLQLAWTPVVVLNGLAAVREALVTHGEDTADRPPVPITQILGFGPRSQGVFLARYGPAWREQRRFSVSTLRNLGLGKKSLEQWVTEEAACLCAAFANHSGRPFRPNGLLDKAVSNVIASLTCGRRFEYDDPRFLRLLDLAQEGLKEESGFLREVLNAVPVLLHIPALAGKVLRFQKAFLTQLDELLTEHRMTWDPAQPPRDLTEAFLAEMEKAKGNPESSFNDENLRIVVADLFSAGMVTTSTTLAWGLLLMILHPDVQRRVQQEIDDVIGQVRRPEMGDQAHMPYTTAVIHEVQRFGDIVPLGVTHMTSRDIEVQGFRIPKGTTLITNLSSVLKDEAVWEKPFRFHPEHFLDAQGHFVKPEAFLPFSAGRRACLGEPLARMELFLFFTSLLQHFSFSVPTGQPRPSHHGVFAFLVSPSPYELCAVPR
Chain of Cytochrome P450 2C19 (Homo sapiens) (P33261 whole entry, looked up): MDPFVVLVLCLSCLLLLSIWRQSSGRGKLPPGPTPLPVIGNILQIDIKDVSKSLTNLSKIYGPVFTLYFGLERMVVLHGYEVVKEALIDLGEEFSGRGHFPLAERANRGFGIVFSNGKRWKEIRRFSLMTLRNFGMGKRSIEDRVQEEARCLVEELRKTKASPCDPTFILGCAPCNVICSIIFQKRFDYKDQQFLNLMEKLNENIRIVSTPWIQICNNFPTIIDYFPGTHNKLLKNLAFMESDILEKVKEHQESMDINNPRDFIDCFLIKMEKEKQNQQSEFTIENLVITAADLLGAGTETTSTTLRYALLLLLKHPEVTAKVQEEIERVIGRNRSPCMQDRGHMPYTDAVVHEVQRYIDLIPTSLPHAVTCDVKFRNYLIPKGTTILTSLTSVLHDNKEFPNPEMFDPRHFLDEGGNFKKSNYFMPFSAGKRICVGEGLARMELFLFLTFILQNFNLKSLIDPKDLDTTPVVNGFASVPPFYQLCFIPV

Regarding `N[C@H](C(=O)O)c1cccc(O)c1`, the Potency in assay [1] and in assay [2] was above 46 µM in each case. The Potency entry in assay [3], in assay [4], in assay [5], in assay [6] and in assay [7] was “inactive” in each case.

For `CCC(=O)N[C@@H]1CCc2cccc(OC)c2C1`, the Potency in [8] was 12.6 µM (active); in assay [1], above 46 µM. For the same compound, the Potency result in assay [3], in assay [9], in [6] and in assay [7] was “inactive” each time.

`O=C(Nc1ccccc1)[C@@]12C[C@@H]1/C(=N/O)c1ccccc1O2`: the Potency is 2.51 µM (active) in assay [8], above 46 µM in assay [1] and above 46 µM in assay [2]. The Potency result in assay [9], in [5], in assay [6] and in [7] was “inactive” throughout.

On to `Cc1cc(Cn2cnc3c2C[C@@H](C(=O)O)N(C(=O)C(c2ccccc2)c2ccccc2)C3)ccc1N(C)C`, for which the Potency in assay [1] is above 46 µM; in [2], above 46 µM; in assay [10], 1.58 µM (active). The Potency entry in assay [9], in assay [4], in [5], in assay [6] and in [7] was “inactive” throughout.

Regarding `COc1cccc(CNc2ccc3nc(-c4ccc(N)cc4)c(OC)n3n2)c1`, the Potency in assay [8] was 39.8 µM (active); in assay [1], above 46 µM; in [11], 5.01 µM (active). Further, the Potency result in assay [3], in assay [12], in assay [4], in assay [5], in assay [6] and in assay [7] was “inactive” each time.

On to `CCOC(=O)C1=C(C)NC(c2ccccc2)=C(C(=O)OCc2ccc([N+](=O)[O-])cc2)[C@@H]1C#Cc1ccccc1`, for which the Potency in [1] and in assay [2] was above 46 µM each time. The Potency entry in assay [3], in assay [9], in [5], in assay [6] and in assay [7] was “inactive” in each case.

In the case of `CCCCC[C@H](O)/C=C/[C@H]1C=CC(=O)[C@@H]1C/C=C\CCCC(=O)O`, the Potency in [1] is above 20.6 µM. The activity change, negative = inhibition in assay [6] is 7.12% [at 6.83 µM]; in [7], -13.8% [at 3.88 µM].

`O=c1[nH]c2cc(Cl)ccc2c(O)c1-c1cccc(Oc2ccccc2)c1`: the figures for the Potency in assay [1], in assay [2] and in assay [13] were above 46 µM, above 46 µM and 6.31 µM (active), respectively. Moreover, the Potency result in assay [3], in assay [4], in [5], in [6] and in assay [7] was “inactive” throughout.

As for `Cc1nc2ccc(NC(=O)Nc3ccnc4cccnc34)cc2o1`, the Potency was 1 µM (active) in [8] and above 46 µM in assay [1]. Besides, the Potency entry in assay [9], in assay [12], in assay [5], in assay [6] and in assay [7] was “inactive” throughout.

For `CCCCCCN(CCCCCC)C(=O)Cc1c(-c2ccc(Cl)cc2)[nH]c2ccc(Cl)cc12`, the Potency in assay [1] and in assay [2] was above 46 µM each time. Besides, the Potency result in assay [3], in assay [9], in assay [12], in [4], in [6] and in assay [7] was “inactive” throughout.

`CCCCC(=O)NCCc1c(Cc2ccccc2)[nH]c2ccccc12`: the Potency in [8] is 3.16 µM (active); in [11] it was 0.794 µM (active). Further, the Potency result in assay [3], in assay [12], in assay [5], in assay [6] and in assay [7] was “inactive” throughout.

As to `CCCn1c(=O)c2[nH]c(-c3ccccc3)nc2n(CCC)c1=O`, the values for the Potency in assay [8], in assay [1] and in assay [9] were 0.0794 µM (active), above 46 µM and 0.379 µM (active), respectively. Further, the Potency result in assay [12], in assay [4], in [6] and in [7] was “inactive” throughout.

`O=C(O)CC/C=C\C[C@@H]1CO[C@H](c2ccccc2Cl)O[C@@H]1c1ccccc1O`: the Potency in [1] and in assay [2] was above 46 µM in each case. The Potency result in assay [3], in assay [12], in [4], in [6] and in [7] was “inactive” each time.

As for `c1cc2c(cc1C1CCCCC1)c1c3n2CCN[C@H]3CCC1`, the values for the Potency in assay [8], in assay [1] and in [2] were 15.8 µM (active), above 46 µM and above 46 µM, respectively. Also, the Potency result in [12], in [6] and in assay [7] was “inactive” throughout.

On to `COc1ccc(-c2ccc(=N)n(CCCC(=O)O)n2)cc1`, for which the Potency in assay [1] was above 46 µM; in assay [2] it was above 46 µM; in assay [14], 3.16 µM (active); in [13], 3.98 µM (active); in assay [10], 0.158 µM (active). The Potency result in assay [3], in assay [4], in [5], in assay [6] and in assay [7] was “inactive” throughout.

As for `N[C@@H](Cc1cc(-c2ccc(Cl)cc2Cl)cc(CP(=O)(O)O)c1O)C(=O)O`, the Potency in assay [8] is 20 µM (active); in assay [1] it was above 46 µM; in assay [2], above 46 µM; in assay [6], 23.8 µM (active). The Potency result in [9], in [5] and in assay [7] was “inactive” in each case.
